The list is not random: actives were taken first. Their share in the collection is about 4%.
Shn3 inh set2: reduction of Shn3 3'UTR firefly luciferase signal, primary screen, Schnurri-3 inhibitor project, cell-based, Clone20 osteoblasts, set 2; Clone20 osteoblast Shn3 3'UTR firefly luciferase, 24 h; inhibition, % at 12.5 µM; 360,000 compounds, 0.52% hits; AID 588674, 2011;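 active = mean inhibition of at least 75% with every replicate also reaching 75%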;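 also: 0% = median of neutral control wells and 100% = pilot-screen positive control compound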
Beta apoptosis: inhibitors of cytokine-induced beta cell apoptosis, primary screen, luminescence. AID 435005, 2010. protection from apoptosis, % (test concentration not listed). 300,000 compounds, 0.8% hits. INS-1E cytokine-induced death, ATP luminescence, 48 h; percent of positive-control rescue, neutral wells zero;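 active = Every replicate reaches about 75%, or at least half do and their mean reaches it too, limit read from the data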;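 also: 0% = cytokine-treated negative control wells and 100% = positive control rescue; higher means more ATP so stronger rescue from cytokine killing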
Mdm2 MdmX PPI: inhibitors of human Mdm2-MdmX association, primary screen, cell-based, luminescence, split luciferase, SaOS-2, uHTS | Protein Mdm4 (Homo sapiens) + E3 ubiquitin-protein ligase Mdm2 (Homo sapiens), … | 330,000 compounds, 3% hits | AID 485346, 2010 | inhibition, % at 8 µM | SaOS-2 split-luciferase Mdm2/MdmX complementation;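 active = inhibition of at least 50% at 8 µM in the primary screen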
Target sequence (O15151 whole entry, looked up): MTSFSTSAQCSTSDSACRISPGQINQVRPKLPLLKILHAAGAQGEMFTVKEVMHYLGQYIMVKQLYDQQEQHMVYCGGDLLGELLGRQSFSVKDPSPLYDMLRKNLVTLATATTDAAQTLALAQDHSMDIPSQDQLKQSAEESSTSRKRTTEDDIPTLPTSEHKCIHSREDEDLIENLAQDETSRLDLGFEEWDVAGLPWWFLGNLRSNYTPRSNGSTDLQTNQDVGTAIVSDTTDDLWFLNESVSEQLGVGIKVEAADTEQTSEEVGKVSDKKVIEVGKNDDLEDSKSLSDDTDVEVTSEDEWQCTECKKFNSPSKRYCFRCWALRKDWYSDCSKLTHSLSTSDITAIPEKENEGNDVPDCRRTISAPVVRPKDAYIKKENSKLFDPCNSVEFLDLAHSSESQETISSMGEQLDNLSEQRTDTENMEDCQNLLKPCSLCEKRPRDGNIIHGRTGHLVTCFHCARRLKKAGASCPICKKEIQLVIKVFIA
Target sequence (Q00987 whole entry, looked up): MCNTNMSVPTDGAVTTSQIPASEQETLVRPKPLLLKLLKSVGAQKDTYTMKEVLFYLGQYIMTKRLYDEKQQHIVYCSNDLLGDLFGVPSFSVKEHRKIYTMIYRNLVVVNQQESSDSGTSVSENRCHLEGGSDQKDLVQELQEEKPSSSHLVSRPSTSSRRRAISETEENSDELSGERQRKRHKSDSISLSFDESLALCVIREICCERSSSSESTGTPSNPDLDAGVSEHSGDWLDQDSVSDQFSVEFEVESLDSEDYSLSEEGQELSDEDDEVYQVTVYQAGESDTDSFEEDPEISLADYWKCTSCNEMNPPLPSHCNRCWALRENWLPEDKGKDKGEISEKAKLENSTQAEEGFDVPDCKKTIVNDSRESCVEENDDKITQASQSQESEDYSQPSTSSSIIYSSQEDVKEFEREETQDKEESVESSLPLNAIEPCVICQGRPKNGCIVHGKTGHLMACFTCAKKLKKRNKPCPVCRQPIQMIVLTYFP
PAX8 reporter: inhibitors of PAX8-driven TPO luciferase reporter, primary screen, RMG-I cells, single concentration; SteadyGlo, 24 h; 360,000 compounds, 1.2% hits; inhibition, % at 12.6 µM;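 active = mean replicate inhibition at least 60% with every replicate also reaching 60%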;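 also: luciferase light reporting Pax8 driven TPO promoter activity; plate controls were median of neutral control wells for no effect and mitoxantrone controls for full effect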
CSC inhib: cancer stem cell viability inhibitors, primary screen, luminescence; 300,000 compounds, 1.1% hits; cancer stem cell-like cells viability; AID 2717, 2010; inhibition, % at 7.5 µM; in the data active = inhibition above about 75%; tested in HMLE shEcad cells
Gli-Sufu block: Gli-Sufu pathway antagonists, primary screen, luciferase luminescence, Sufu-KO-LIGHT cells, uHTS | 340,000 compounds, 0.74% hits | inhibition, % at 5 µM | Sufu-KO-LIGHT fibroblasts, Gli luciferase reporter luminescence | AID 588413, 2011;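 active = inhibition above about 55%, limit read from the data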;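 also: 0% = DMSO-treated cells and 100% = wells with medium but no cells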
Gli antag conf: Gli-SUFU pathway antagonists, confirmation, single concentration, luciferase luminescence, Sufu-KO-LIGHT cells; AID 602428, 2012; Gli luciferase reporter; 2,500 compounds, 40% hits; inhibition, % at 5 µM; shares compounds with Gli-Sufu block;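 active = mean inhibition at 5 µM reaching about 45%, limit read from the data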;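 also: plate controls were DMSO-treated cells for no effect and wells lacking cells for full effect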
SufuKO cytotox: cytotoxicity in Sufu-KO-LIGHT cells, confirmation, cytotoxicity control for Gli-SUFU antagonist project, cell-based, ATP luminescence, single concentration; shares compounds with Gli-Sufu block; cytotoxicity, % at 5 µM; 2,500 compounds, 32% hits;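 active = mean cytotoxicity at 5 µM above about 25%, limit read from the data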;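 also: cells exposed to compound overnight for roughly 16 to 18 hours; plate controls were DMSO wells with cells for no effect and medium without cells for full effect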
Wnt3a counter: Wnt3a reporter signal inhibition, confirmation, counter-screen for Gli-SUFU antagonist project, Wnt-LIGHT cells, luminescence, single concentration. shares compounds with Gli-Sufu block. Wnt3a-driven luciferase reporter. inhibition, % at 6.25 µM. 2,500 compounds, 20% hits;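 active = mean inhibition above about 25%, limit read from the data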
Numbers without * were called inactive; nt = no result shown.

SMILES | Shn3 inh set2 | Beta apoptosis | Mdm2 MdmX PPI | PAX8 reporter | CSC inhib | Gli-Sufu block | Gli antag conf | SufuKO cytotox | Wnt3a counter
COc1ccccc1CNC(=O)C(=O)NCCC1CCCCN1S(=O)(=O)c1ccc(C)cc1 (stereo not drawn) | 28.2 | -0.1 | 5.6 | 14.4 | 11.7 | 53.9 | 19.9 | 11.3 | -35.3
CN(N)c1nc(-c2ccccc2)nnc1C(F)(F)F | -9.5 | 3.0 | -2.9 | nt | 11.6 | -1.1 | nt | nt | nt
COc1ccc(NC(=O)N2CC3(C2)CN(C(=O)C2CCC2)[C@H](CO)c2c3c3ccc(OC)cc3n2C)cc1 | nt | nt | nt | -8.6 | nt | nt | nt | nt | nt
C[C@@H](NC(=O)[C@H]1N[C@H]2c3ccc(-c4cncnc4)c(=O)n3C[C@H]2[C@@H]1CO)c1ccccc1 | nt | nt | nt | -8.1 | nt | nt | nt | nt | nt
COc1ccc(N2CCN(C(=O)COC(=O)c3c(-c4ccccc4)noc3C)CC2)cc1 | 10.5 | 1.5 | -10.1 | 7.5 | -5.3 | 65.1* | 15.7 | -0.9 | 7.3
CC1(C)CC(N2CCN(c3ccccc3)CC2)=CC(=[N+]2CCCC2)C1 | 86.4* | 97.2* | 37.4 | nt | 58.7 | 83.2* | 85.5* | 35.3* | 38.2*
CN1/C(=C\C(=S)Nc2ccccc2)C(C)(C)c2ccccc21 | 79.9 | 119.7* | 25.1 | 19.4 | -1.7 | 64.6* | 73.9* | 16.0 | 28.2*
CN(C)C(=O)c1ccc(-c2ccc([C@@H]3[C@H](CO)N4CCCCN(Cc5ccncc5)C[C@@H]34)cc2)cc1 | nt | nt | nt | -51.2 | nt | nt | nt | nt | nt
COC(=O)[C@H](Cc1ccccc1)NC(=O)Cn1cnc2c(OCc3ccccc3)ncnc21 | -7.8 | 0.0 | -22.3 | 7.2 | -8.3 | -8.0 | nt | nt | nt
COc1ccc(COC(=O)N/N=C(\C)CC(=O)Nc2c(C)cc(C)cc2C)cc1 | -3.1 | -5.9 | 26.5 | nt | -8.3 | 99.4* | 14.8 | 23.4 | -23.6
O=C(C[C@H]1CC[C@H]2[C@@H](COC[C@@H](O)CN2C(=O)c2cccnc2)O1)Nc1ccc(-c2ccccc2)cc1 | nt | nt | nt | 23.7 | nt | nt | nt | nt | nt
O=C(NC1CCCC1)c1cc(COc2ccc3ncccc3c2)on1 | 73.0 | 104.3* | 28.4 | nt | 4.7 | 53.9 | 63.2* | 24.1 | 21.2
Cc1ccccc1NC(=O)c1onc2c1CCCC2 | -51.5 | 5.8 | -62.3 | nt | 10.8 | 56.4* | -93.3 | 12.0 | -81.6
COc1cc(OC)c(OC)cc1/C=N/n1c(COc2ccccc2)n[nH]c1=S | 3.4 | 11.5 | 9.5 | -16.0 | 15.8 | 57.2* | 25.3 | 18.4 | -21.5
O=c1c(-c2ccc(Oc3ccccc3)cc2)[n+]([O-])c2ccccc2n1OCc1ccccn1 | 10.8 | -3.2 | 17.7 | 4.7 | -1.0 | 94.6* | 14.9 | 3.6 | -0.5
CC(C)Cc1ccc(C(C)C(=O)Nc2cccnc2)cc1 (stereo not drawn) | 62.2 | 67.8 | 13.8 | 13.3 | 27.4 | 65.7* | 44.5 | 18.9 | 19.3
O=C(C[C@H]1C[C@H]2c3cc(NS(=O)(=O)c4ccc(F)cc4)ccc3O[C@H]2[C@H](CO)O1)N1CCc2ccccc2C1 | nt | nt | nt | 40.3 | nt | nt | nt | nt | nt
COc1ccc(NC(=S)Nc2ccc(Oc3ccccc3)cc2)cc1 | 11.3 | 3.2 | 29.5 | nt | 12.6 | 76.7* | 38.4 | 21.8 | 0.1
CN(C)c1ccncc1C(=O)Nc1ccc(F)cc1F | -13.4 | -7.9 | -4.2 | -9.1 | -13.5 | 58.6* | 19.3 | -3.1 | 3.6
Oc1ccc(/C=N/Nc2cc(N3CCCC3)nc(N3CCCC3)n2)cc1 | 8.7 | 5.3 | 29.2 | nt | 5.3 | 7.4 | nt | nt | nt
NS(=O)(=O)c1ccc(CCNCc2cc(Br)ccc2OCc2ccccc2)cc1 | 82.4 | 35.2 | 8.5 | 19.1 | -6.3 | 55.0* | 30.9 | 4.3 | -9.8
CC(=O)Nc1ccc(NC(=O)CSc2ccccn2)cc1 | -9.9 | 1.8 | 12.9 | -1.8 | -26.2 | 7.7 | nt | nt | nt
S=C(NCCCN1CCOCC1)N1CCN(c2nc(-c3ccccc3)cs2)CC1 | 40.7 | 5.7 | 19.9 | 4.5 | 41.0 | 19.2 | nt | nt | nt
C[C@@H]1CCCCO[C@H](CN(C)C(=O)Nc2ccc(F)cc2)[C@H](C)CN([C@H](C)CO)C(=O)c2cc(NC(=O)Nc3ccc(F)cc3)ccc2O1 | nt | nt | nt | -22.5 | nt | nt | nt | nt | nt
CCC(=O)Nc1ccc(NC(=S)NC(=O)/C=C/c2ccco2)cc1 | -13.3 | -12.6 | 24.4 | -10.0 | -5.7 | -5.3 | nt | nt | nt
SMILES | Shn3 inh set2 | Beta apoptosis | Mdm2 MdmX PPI | PAX8 reporter | CSC inhib | Gli-Sufu block | Gli antag conf | SufuKO cytotox | Wnt3a counter
O=[N+]([O-])c1ccc(N2N=C(c3ccco3)CC2c2ccccc2)cc1 (stereo not drawn) | 8.1 | 13.5 | 13.1 | nt | 16.2 | -3.7 | nt | nt | nt
N=c1c2c(n(Cc3ccc(Cl)cc3)c3c1CCC3)CCC2 | 79.5 | 52.3 | 45.0 | nt | nt | 79.5* | 81.8* | 25.2* | 47.7*
Cc1ccc(S(=O)(=O)N(C)C[C@@H]2Oc3ccc(NC(=O)CCC(F)(F)F)cc3C(=O)N([C@@H](C)CO)C[C@H]2C)cc1 | nt | nt | nt | 5.0 | nt | nt | nt | nt | nt
C(#Cc1ccccc1)C[N+]1(CC#Cc2ccccc2)CCCCC1 | 86.0* | nt | 19.9 | 38.3 | 1.9 | 81.4* | 78.6* | 37.7* | 24.3
C[C@@H]1CN([C@@H](C)CO)C(=O)c2cc(NS(=O)(=O)c3ccc(F)cc3)ccc2O[C@@H](C)CCCCO[C@H]1CN(C)CC1CCCCC1 | nt | nt | nt | 5.6 | nt | nt | nt | nt | nt
S=C1NC[C@H](CC2CCCCC2)N1CC1CCCCC1 | 12.2 | 22.6 | 32.7 | 15.0 | 28.3 | 65.1* | 8.8 | 18.6 | -2.0
Cn1nc(CC(=O)NC2CCCCCCCCCCC2)c2ccccc2c1=O | 60.2 | 17.1 | 27.8 | 3.0 | 34.2 | 26.5 | nt | nt | nt
O=C(Nc1ccccc1)N1C[C@H]2[C@@H](c3ccccc31)[C@@H](CO)N2C(=O)c1cccnc1 | nt | nt | nt | -76.0 | nt | nt | nt | nt | nt
Cc1ccc(CNc2nc(C)cs2)cc1 | -88.5 | -8.3 | -19.0 | -31.5 | -7.4 | 73.1* | -59.5 | 20.7 | -59.1
Cc1cc(/C=C2\SC(=S)NC2=O)c(C)n1-c1ccc(O)cc1 | -67.5 | 5.8 | 19.6 | -158.5 | 17.5 | -68.1 | nt | nt | nt
Cn1nc(CC(=O)Nc2ccc3c(c2)CCC3)c2ccccc2c1=O | 71.7 | nt | 22.6 | -11.0 | nt | 71.7* | 68.1* | 40.7* | 3.0
COc1ccc(-c2cnc3c(c2)CCC3(C#N)C#N)cc1 | 7.4 | 1.1 | nt | 17.6 | 32.8 | 51.6 | 61.1* | 47.1* | -31.8
Cc1ccccc1N(Cc1cc(=O)[nH]c2ccccc12)C(=O)C(C)C | 6.7 | -4.6 | 17.0 | -2.4 | -7.0 | 10.9 | nt | nt | nt
